The results in this text go back to ChEMBL document CHEMBL3988442, “University of Dundee, Small-Polar-MMV Screening Library” (2021).

For some of these results: Entries with a potency or affinity are not part of this list.

Common to all, as to set-up: scale not given: direction of the effect not stated beside the values
Test [1] deals with Protein translocase subunit SecA (Escherichia coli (strain K12)) (UniProt P10408). Put plainly: Assay to Identify E. coli SecA ATPase Inhibitors. It is filed as functional. To be noted: 30 µM.
Protein translocase subunit SecA (Escherichia coli (strain K12)), sequence (P10408 whole entry): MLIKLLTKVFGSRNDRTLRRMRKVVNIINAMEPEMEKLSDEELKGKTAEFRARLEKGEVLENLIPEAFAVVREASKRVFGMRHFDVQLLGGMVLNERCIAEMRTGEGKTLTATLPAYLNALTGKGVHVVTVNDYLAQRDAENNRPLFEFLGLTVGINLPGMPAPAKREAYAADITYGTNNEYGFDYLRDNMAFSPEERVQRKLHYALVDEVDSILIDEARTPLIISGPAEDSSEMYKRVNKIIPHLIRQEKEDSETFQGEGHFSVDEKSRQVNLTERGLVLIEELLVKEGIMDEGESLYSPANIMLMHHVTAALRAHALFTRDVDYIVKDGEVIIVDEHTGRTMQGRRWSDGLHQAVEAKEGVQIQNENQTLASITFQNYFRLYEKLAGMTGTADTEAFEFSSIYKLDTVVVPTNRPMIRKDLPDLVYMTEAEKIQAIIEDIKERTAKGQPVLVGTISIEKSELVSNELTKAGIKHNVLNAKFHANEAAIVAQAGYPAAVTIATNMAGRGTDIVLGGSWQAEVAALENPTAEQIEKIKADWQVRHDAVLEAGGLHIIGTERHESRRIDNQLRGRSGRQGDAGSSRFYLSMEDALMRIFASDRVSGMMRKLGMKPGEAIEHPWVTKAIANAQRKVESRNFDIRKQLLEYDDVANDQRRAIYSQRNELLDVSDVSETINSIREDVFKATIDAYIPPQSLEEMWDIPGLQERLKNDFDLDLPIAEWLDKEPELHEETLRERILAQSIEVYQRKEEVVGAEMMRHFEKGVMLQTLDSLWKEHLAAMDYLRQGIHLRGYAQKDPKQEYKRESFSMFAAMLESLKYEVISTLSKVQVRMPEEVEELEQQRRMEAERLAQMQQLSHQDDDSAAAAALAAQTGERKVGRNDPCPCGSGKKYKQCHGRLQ
Test [2] addresses T1, Ubiquitin-activating enzyme e1, putative (Leishmania donovani (strain BPK282A1)) (UniProt E9BSI1).
T1 sequence (whole entry): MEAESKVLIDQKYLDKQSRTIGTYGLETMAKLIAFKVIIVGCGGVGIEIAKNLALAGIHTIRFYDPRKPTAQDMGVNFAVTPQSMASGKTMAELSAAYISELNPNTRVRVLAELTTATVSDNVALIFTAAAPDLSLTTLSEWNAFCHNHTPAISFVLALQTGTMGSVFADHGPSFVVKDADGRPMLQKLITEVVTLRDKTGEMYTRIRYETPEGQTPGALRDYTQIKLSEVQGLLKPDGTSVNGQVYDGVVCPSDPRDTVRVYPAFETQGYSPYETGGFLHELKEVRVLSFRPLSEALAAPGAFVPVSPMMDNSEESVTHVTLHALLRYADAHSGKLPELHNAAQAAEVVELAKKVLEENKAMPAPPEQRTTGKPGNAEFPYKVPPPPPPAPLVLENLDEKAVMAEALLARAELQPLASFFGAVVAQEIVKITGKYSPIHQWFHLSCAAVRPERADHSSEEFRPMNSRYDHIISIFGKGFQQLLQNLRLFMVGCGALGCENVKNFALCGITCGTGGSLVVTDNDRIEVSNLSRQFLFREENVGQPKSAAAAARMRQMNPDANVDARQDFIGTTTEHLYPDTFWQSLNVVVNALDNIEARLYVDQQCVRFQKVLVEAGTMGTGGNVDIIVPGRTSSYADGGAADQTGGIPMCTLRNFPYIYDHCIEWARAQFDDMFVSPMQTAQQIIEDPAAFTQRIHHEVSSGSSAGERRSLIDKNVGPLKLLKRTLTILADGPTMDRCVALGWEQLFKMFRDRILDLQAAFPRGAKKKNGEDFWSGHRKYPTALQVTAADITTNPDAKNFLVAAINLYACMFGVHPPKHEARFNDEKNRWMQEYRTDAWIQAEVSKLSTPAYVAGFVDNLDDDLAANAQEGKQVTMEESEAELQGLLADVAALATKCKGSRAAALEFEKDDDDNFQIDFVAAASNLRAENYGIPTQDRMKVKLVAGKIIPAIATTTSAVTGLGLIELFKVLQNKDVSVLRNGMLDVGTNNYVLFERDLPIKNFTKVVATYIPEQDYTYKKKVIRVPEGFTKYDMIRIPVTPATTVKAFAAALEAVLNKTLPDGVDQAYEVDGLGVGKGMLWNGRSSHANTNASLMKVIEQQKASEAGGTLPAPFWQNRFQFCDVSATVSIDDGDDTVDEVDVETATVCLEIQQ
Briefly: Leishmania donovani Ubiquitin Activating Enzyme (LdE1). Type of test: functional. As to conditions: 30 µM.

The target of test [3] is AMP-activated protein kinase, AMPK (Homo sapiens) (UniProt P54646+O43741+P54619+Q9UGJ0+Q9Y478+Q13131+Q9UGI9). Briefly: AMP-dependent Kinase enzyme assay. An in vitro enzyme assay that detects ADP turnover that is directly proportional to AMPK activity. This uses naive AMPK that is activated during the assay with MK-8722. Type of test: functional. To be noted: 30 µM.
Test [4] deals with Sialic acid-binding Ig-like lectin 9 (Homo sapiens) (UniProt Q9Y336). Put plainly: Hs-Siglec9 ALPHAscreen SOP 20170721. As to conditions: 10 µM.
Sialic acid-binding Ig-like lectin 9 (Homo sapiens), sequence (Q9Y336 whole entry): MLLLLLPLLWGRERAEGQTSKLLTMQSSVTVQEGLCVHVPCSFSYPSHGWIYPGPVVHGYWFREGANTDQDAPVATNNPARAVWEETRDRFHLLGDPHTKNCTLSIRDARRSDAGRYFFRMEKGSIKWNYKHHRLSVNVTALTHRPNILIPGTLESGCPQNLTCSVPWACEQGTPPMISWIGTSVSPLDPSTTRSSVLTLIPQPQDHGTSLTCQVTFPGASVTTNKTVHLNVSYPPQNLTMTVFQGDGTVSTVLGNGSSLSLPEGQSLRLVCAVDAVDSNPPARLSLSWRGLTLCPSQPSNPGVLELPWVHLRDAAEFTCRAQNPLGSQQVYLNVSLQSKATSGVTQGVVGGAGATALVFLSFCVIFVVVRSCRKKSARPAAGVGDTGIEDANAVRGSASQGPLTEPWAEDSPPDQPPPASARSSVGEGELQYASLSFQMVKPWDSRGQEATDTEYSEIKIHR
Another test deals with Trypanosoma cruzi. Put plainly: Trypanosoma cruzi phosphomannomutase and mannose-1-phosphate guanylyltransferase assay. To be noted: 10 µM. Type of test: functional.
For test [5], the target named is T2, Arginase-2, mitochondrial (Homo sapiens) (UniProt P78540).
T2 sequence (whole entry): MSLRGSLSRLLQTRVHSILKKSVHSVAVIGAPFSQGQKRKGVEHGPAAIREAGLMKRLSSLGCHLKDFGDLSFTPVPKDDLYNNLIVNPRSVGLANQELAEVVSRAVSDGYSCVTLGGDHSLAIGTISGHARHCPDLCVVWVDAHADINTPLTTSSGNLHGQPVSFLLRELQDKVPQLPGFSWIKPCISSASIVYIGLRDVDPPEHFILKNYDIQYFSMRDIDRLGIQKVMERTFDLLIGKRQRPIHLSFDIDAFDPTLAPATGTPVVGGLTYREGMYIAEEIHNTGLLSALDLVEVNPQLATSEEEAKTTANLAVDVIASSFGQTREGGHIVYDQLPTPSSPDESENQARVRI
Briefly: in vitro enzyme assay to detect the production of urea directly proportional to the activity of Arginase II. Further: in the data most compounds retested in dose-response had high values. It is filed as functional. To be noted: 33.3 µM.

In test [6] the target is T3, Proteasome subunit beta (Trypanosoma cruzi) (UniProt O96673).
T3 sequence (whole entry): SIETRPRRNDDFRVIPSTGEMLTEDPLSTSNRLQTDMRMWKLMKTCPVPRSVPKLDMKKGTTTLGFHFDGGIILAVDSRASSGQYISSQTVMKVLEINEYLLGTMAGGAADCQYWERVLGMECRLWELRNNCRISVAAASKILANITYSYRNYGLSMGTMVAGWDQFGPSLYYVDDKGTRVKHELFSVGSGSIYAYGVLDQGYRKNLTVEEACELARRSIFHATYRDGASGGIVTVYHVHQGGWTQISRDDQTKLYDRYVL
Put plainly: Trypanosoma cruzi proteasome chymotrypsin-like activity (TcProtChymo) assay. Further: in the data most compounds retested in dose-response had high values. Type of test: functional. As to conditions: 9.37 µM.

The next test is filed under the species Homo sapiens. Put plainly: To identify inhibition of the IFN signalling (Jak-Stat) pathway via expression of an eGFP reporter gene under the control of an IFN-stimulated response element (ISRE) containing MxA promoter. Type of test: functional. To be noted: 30 µM. (In general: In a reporter assay the amount or activity of a reporter protein is the signal.)

Test [7] deals with T4, Tyrosyl-tRNA synthetase, putative (Trypanosoma cruzi (strain CL Brener)) (UniProt Q4DSP6).
T4 sequence (whole entry): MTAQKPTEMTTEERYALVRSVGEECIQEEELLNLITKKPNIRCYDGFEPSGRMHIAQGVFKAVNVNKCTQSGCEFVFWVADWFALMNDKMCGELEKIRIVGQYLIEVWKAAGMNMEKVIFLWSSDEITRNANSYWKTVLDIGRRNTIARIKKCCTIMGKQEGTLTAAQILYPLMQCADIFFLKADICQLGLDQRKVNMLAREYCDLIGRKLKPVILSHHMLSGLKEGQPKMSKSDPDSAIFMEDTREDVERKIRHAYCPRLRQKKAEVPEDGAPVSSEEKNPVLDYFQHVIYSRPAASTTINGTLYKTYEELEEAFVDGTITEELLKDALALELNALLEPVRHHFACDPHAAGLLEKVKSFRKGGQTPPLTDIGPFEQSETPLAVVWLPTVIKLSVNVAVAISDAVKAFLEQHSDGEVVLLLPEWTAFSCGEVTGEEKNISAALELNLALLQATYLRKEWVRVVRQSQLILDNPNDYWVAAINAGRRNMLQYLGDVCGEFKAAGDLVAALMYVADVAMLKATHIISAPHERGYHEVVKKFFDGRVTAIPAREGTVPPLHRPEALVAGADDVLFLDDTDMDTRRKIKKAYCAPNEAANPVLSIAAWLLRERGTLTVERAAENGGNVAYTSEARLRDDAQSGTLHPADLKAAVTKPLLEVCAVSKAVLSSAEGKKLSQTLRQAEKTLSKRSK
Briefly: Trypanosoma cruzi tyrosyl tRNA synthetase (TcYRS) _High Tyrosine SOP. Further: in the data most compounds retested in dose-response had high values. To be noted: 30 µM. It is filed as functional.

In test [8] the target is T4, Tyrosyl-tRNA synthetase, putative (Trypanosoma cruzi (strain CL Brener)). Put plainly: Trypanosoma cruzi tyrosyl tRNA synthetase (TcYRS) SOP. Type of test: functional. To be noted: 30 µM.
In test [9] the target is Chromo domain-containing protein 1 (Saccharomyces cerevisiae (strain ATCC 204508 / S288c) (Baker's yeast)) (UniProt P32657). Briefly: ScCHD-1 Enzyme Inhibition Assay. Further: in the data most compounds retested in dose-response had high values. It is filed as functional. As to conditions: 30 µM.
Chromo domain-containing protein 1 (Saccharomyces cerevisiae (strain ATCC 204508 / S288c) (Baker's yeast)), sequence (P32657 whole entry, the tested form may be a part): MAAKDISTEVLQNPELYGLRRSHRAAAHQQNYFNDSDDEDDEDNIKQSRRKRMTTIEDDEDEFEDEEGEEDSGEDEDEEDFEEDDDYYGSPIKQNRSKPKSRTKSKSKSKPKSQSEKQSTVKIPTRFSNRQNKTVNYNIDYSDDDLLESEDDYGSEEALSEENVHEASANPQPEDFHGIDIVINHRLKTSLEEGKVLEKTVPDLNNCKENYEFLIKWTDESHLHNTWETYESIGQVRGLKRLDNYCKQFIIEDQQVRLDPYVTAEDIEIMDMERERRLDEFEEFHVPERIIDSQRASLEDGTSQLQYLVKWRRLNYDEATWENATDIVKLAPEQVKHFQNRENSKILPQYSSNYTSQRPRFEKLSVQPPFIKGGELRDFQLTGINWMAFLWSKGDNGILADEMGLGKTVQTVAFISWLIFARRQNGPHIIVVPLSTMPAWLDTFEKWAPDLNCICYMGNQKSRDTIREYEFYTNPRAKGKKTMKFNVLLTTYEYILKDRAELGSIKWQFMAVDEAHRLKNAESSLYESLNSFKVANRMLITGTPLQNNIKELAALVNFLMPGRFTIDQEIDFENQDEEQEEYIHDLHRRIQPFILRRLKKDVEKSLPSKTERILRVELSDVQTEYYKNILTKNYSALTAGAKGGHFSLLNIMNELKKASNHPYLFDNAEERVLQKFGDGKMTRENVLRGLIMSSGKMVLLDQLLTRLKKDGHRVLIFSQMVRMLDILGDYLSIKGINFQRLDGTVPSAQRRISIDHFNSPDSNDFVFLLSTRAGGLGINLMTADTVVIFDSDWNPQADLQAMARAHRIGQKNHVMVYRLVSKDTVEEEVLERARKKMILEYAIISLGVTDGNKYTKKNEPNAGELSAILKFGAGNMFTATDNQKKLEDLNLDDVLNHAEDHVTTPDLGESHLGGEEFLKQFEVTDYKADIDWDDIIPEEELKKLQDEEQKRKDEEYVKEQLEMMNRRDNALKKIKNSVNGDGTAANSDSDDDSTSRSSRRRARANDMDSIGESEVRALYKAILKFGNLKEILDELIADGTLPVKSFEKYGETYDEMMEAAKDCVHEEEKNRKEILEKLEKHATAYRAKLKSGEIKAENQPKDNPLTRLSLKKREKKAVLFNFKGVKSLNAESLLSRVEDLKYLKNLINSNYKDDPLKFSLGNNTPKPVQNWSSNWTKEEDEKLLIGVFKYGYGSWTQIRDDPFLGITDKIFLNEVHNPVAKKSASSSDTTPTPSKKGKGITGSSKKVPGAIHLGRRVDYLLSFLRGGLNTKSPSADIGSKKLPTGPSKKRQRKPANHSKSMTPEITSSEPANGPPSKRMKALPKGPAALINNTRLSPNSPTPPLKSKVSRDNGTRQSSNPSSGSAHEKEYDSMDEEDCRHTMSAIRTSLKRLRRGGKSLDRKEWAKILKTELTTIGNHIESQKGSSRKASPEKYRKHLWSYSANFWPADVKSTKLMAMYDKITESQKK

Regarding `Cc1cnn(C2CCCN(C(=O)c3ccnc(N(C)C)c3)C2)c1` (stereo unspecified), the Percent Effect in test [1] was -0.378%; in test [2] it was 19%; in [3], -4.04%; in test [4], -2.57%; in the test with Trypanosoma cruzi it was -1.54%; in test [5] it was 0.645%. Besides, the Percent Effect in [6] was 10.3%; in the test listed under Homo sapiens it was 19.4%; in test [7], 1.04%; in test [8] it was 5.06%; in test [9] it was -31.1%.
On to `O=C1COC2(CCN(Cc3ccccn3)CC2)CN1CC1CC1`, for which the Percent Effect in test [1] is 0.889%; in test [2], 2.6%; in [3], 17.2%; in [4], 2.67%; in the test with Trypanosoma cruzi it was -4.83%; in test [5] it was -1.94%. The Percent Effect in test [6] is -3.13%; in the test listed under Homo sapiens it was 9.22%; in [7] it was 1.06%; in [8] it was 3.85%; in test [9], -1.35%.
As for `COc1ccc(NC(=O)NC(C)c2nc[nH]n2)cc1` (stereo unspecified), the Percent Effect in [1] is -1.78%; in test [2], 8.11%; in test [3] it was -0.122%; in test [4], 9.35%; with Trypanosoma cruzi, 3.03%; in test [5], 19.6%. The Percent Effect is 17.9% in test [6]; -13.4% in the test filed under Homo sapiens; 0% in test [7]; 11.1% in test [8]; -3.04% in test [9].
`COc1cc(C)nc(N2CCN(C(=O)CCc3cscn3)CC2)n1`: the Percent Effect is 1.16% in [1]; 2.7% in test [2]; -1.3% in test [3]; 0.273% in [4]; -6.95% with Trypanosoma cruzi; 1.91% in [5]. The Percent Effect in test [6] was 11.4%; in the test listed under Homo sapiens, 0.884%; in test [7], 5.82%; in [8], 9.76%; in test [9], -3.75%.
Turning to `O=C(c1ccc[nH]1)N1CCN(CC2CCOc3ccccc3C2)CC1` (stereo unspecified), the Percent Effect in test [1] was -7.81%; in test [2], 1.39%; in test [3], -3.67%; in [4], 14.8%; with Trypanosoma cruzi, 1.07%; in [5], -1.77%. Further, the Percent Effect was 4.04% in test [6]; -2.27% in the test listed under Homo sapiens; 3.16% in test [7]; -7.69% in test [8]; -1% in [9].
Consider `c1ccc(OCC2CC3(CCN(c4ncccn4)CC3)CO2)nc1` (stereo unspecified), for which the Percent Effect in test [1] was -0.807%; in [2] it was 1.33%; in test [3] it was 3.04%; in test [4], -2.52%; with Trypanosoma cruzi it was -1.57%; in [5], -5.46%. In addition, the Percent Effect was 10.9% in [6]; 14% in the test filed under Homo sapiens; 0% in test [7]; -2.56% in [8]; -5.94% in test [9].
On to `Cc1cc(-c2nnn(CCNS(C)(=O)=O)n2)ccc1F`, for which the Percent Effect in [1] was -6.86%; in test [2], 5.48%; in test [3], 0.593%; in test [4], 2.92%; in the test on Trypanosoma cruzi, 3.17%; in test [5] it was 0.399%. The Percent Effect in [6] was 4.71%; in the test filed under Homo sapiens, 17.4%; in test [7] it was 9.38%; in [8], 18.5%; in [9] it was -2.42%.
Regarding `CCN1CC2(CC1=O)CN(C(C)=O)CCN(C(=O)c1ccco1)C2` (stereo unspecified), the Percent Effect in test [1] is -1.61%; in test [2], 5.48%; in test [3], -6.62%; in test [4], 5.12%; in the test with Trypanosoma cruzi it was -0.595%; in test [5], -4.79%. The Percent Effect in test [6] was 5.05%; in the test listed under Homo sapiens it was 4.81%; in test [7], 1.04%; in test [8], 3.7%; in test [9] it was -1.88%.
Turning to `Cc1ccccc1Cc1cnc(NC(=O)C2CNC(=O)N2)s1` (stereo unspecified), the Percent Effect in [1] was -3.2%; in test [2], 3.8%; in [3] it was -1.9%; in [4], 0.365%; in the test with Trypanosoma cruzi, 2.36%; in [5], -4.95%. Moreover, the Percent Effect in test [6] was 13.7%; in the test listed under Homo sapiens, 22.3%; in test [7] it was 2.08%; in test [8] it was 15.2%; in [9] it was -23.7%.
Take `CCc1ccc(CN2C[C@@H]3OCCN(c4ccnc(N(C)C)n4)[C@@H]3C2)o1`: the Percent Effect was -1.43% in [1]; 5.48% in [2]; -0.72% in test [3]; 13.7% in test [4]; 1.98% with Trypanosoma cruzi; -13.6% in test [5]. For the same molecule, the Percent Effect in [6] is 7.28%; in the test filed under Homo sapiens it was 82.1%; in [7] it was 5.21%; in test [8], -3.7%; in [9], -4.54%.
With `CCNC(=O)CN1CCCN(C(=O)C2CCCc3[nH]ncc32)CC1` (stereo unspecified), the Percent Effect is -3.9% in test [1]; 8.11% in test [2]; -2.94% in test [3]; 6.84% in test [4]; 1.66% in the test with Trypanosoma cruzi; 5.21% in [5]. The Percent Effect in test [6] was 5.75%; in the test listed under Homo sapiens it was -11.9%; in [7] it was 3.23%; in [8], 8.64%; in [9] it was -4.21%.
